Source: PubChem BioAssay (Tox21)
A number with no mark means an inactive call. Inconclusive results are not listed. Entries that show only a call come without a potency. Active and inactive are the calls of the source. Unless noted, calls follow the shape of the dose curve; as a rule, active = well fitted curve in the direction sought with a large enough effect in the repeat runs; inconclusive = weak or mixed curves; inactive = no such curve, though single readings can be large; an effect the other way counts as inactive or inconclusive.

Key:
[1] = qHTS assay to identify small molecule antagonists of the estrogen related receptor (ERR) signaling pathway from Tox21 library - cell viability counter screen (AID 1224834); also: nearly all actives have a fitted effect of over 30% in size; also: potency is read from the fitted curve at half-maximal effect
Outline: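 Compounds in DMSO were pinned onto ERR cells that had been incubated for 6 h, and the plates were held at 37 C for 17.5 h. CellTiter-Fluor reagent was then added and fluorescence was measured after 30 min.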

[2] = target: Luciferin 4-monooxygenase (Photinus pyralis) (UniProt P08659); test: qHTS assay to identify small molecule inhibitors of firefly luciferase (AID 1224835); also: nearly all actives have a fitted effect of over 25% in size; also: potency is read from the fitted curve at half-maximal effect
Outline: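 Biochemical qHTS: compounds run as interplate titrations against purified firefly enzyme, with D-luciferin and ATP each at its KM concentration. Light output recorded by CCD imaging.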

[3] = qHTS assay to identify small molecule agonists of the constitutive androstane receptor (CAR) signaling pathway - cell viability counter screen (AID 1224836); also: nearly all actives have a fitted effect of over 45% in size
Outline: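 Compound titrations (15 concentrations) went onto HepG2-CYP2B6-hCAR cells 4 h after seeding, alongside PK11195 at a final 0.75 uM; a 23 h, 37 C/5% CO2 incubation preceded CellTiter-Fluor viability measurement.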

[4] = qHTS assay to identify small molecule antagonists of the constitutive androstane receptor (CAR) signaling pathway - cell viability counter screen (AID 1224837); also: nearly all actives have a fitted effect of over 45% in size
Outline: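 Cells are seeded, rested 4 hr at 37 C/5% CO2, dosed with compound (15-point series) and 50 nM CITCO, incubated a further 23 hr, and then CellTiter-Fluor reagent is added before fluorescence is read. The line is HepG2 with stable hCAR and CYP2B6-2.2kb.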

[5] = target: Nuclear receptor subfamily 1 group I member 3 (Homo sapiens) (UniProt Q14994); test: qHTS assay to identify small molecule antagonists of the constitutive androstane receptor (CAR) signaling pathway (AID 1224838);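 also: HepG2 cells stably expressing hCAR with CYP2B6 luciferase reporter stimulated by CITCO; nearly all actives have a fitted effect of over 40% in size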
Outline: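 Luminescence from a CYP2B6-2.2kb promoter reporter in hCAR-expressing HepG2 cells reflects CAR signaling. Cells received compounds at 15 concentrations and 50 nM CITCO (final), then incubated 24 h at 37 C/5% CO2.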

[6] = target: Nuclear receptor subfamily 1 group I member 3 (Homo sapiens) (UniProt Q14994); test: qHTS assay to identify small molecule agonists of the constitutive androstane receptor (CAR) signaling pathway (AID 1224839); also: nearly all actives have a fitted effect of over 15% in size; also: potency is read from the fitted curve at half-maximal effect;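 as to activation: HepG2 cells stably carrying human CAR and a CYP2B6 luciferase reporter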
Outline: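 In this screen, CAR-driven CYP2B6 promoter activity is measured by luminescence in HepG2-CYP2B6-hCAR cells after 24 h with test compounds and 0.75 uM PK11195 (final concentration).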

[7] = qHTS assay to identify small molecule antagonists of the estrogen related receptor signaling pathway with the pleiotropic PPARgamma coactivator (PGC) from Tox21 10K library - cell viability counter screen (AID 1224840; active = well fitted cell-killing curve with a large enough effect in the repeat runs, not every such curve was filed as active; also: nearly all actives have a fitted effect of over 40% in size)
Outline: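 Cell viability is measured by CellTiter-Fluor fluorescence in PGC/ERR cells that receive compounds after a 6-hour attachment period and are then incubated 17.5 hours at 37 C.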

[8] = qHTS assay to identify small molecule antagonists of the estrogen related receptor signaling pathway with the pleiotropic PPARgamma coactivator (PGC) from Tox21 10K library (AID 1224841; call rule not given here; also: actives are mostly falling curves and most rising ones were filed inactive; nearly all actives have a fitted effect of over 50% in size)
Outline: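 Cells stably carrying the PGC/ERR reporter, seeded at 2,000 per well, received pin-transferred compounds 6 h post-plating. Exposure lasted 18 h at 37 C. Signal: One-Glo luminescence.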

[9] = qHTS assay to identify small molecule agonists of the estrogen related receptor signaling pathway with the pleiotropic PPARgamma coactivator (PGC) from Tox21 10K library (AID 1224842); also: nearly all actives have a fitted effect of over 15% in size; also: potency is read from the fitted curve at half-maximal effect
Outline: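 PGC/ERR reporter cell line, 2,000 cells per well, incubated 6 h at 37 C before 23 nL compound in DMSO was added. After 18 h at 37 C, One-Glo luminescence read following 30 min at room temperature.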

[10] = qHTS assay to identify small molecule agonists of the hypoxia (HIF-1) signaling pathway - cell viability counter screen (AID 1224844; calls by dose curve; also: nearly all actives have a fitted effect of over 50% in size)
Outline: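 Viability counter screen: HRE-bla ME-180 cells plated 5 hrs before compound addition, treated 17 hrs at 37C and 5% CO2, then CellTiter-Glo added after the FRET reporter read; luminescence after 30 min.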

[11] = qHTS assay to identify small molecule agonists of H2AX (AID 1224845; active = well fitted activation curve with a large enough effect in the signal ratio in the repeat runs, not every such curve was filed as active; the % refers to the signal ratio)
Outline: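 Wild-type CHO-K1 cells, plated overnight, exposed 3hr at 37C to 15 concentrations (0.76% DMSO final). Lysed, then HTRF anti-pH2AX (S139) cryptate and anti-H2AX-d2 antibodies, 24 hr room temperature; 665/620 nm emission read.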

[12] = qHTS assay to identify small molecule agonists of the hypoxia (HIF-1) signaling pathway (AID 1224846; active = well fitted activation curve with a large enough effect in the signal ratio in the repeat runs, not every such curve was filed as active; the % refers to the signal ratio)
Outline: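 Agonist mode reporter screen. ME-180 cells stably expressing bla under HRE control received test compounds in DMSO for 17 hrs (37C, 5% CO2), and beta-lactamase activity was then detected with the CCF4-AM FRET substrate.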

[13] = qHTS assay to identify small molecule agonists of H2AX - cell viability counter screen (AID 1224847; calls by dose curve; also: top concentration of the series differs between compounds; nearly all actives have a fitted effect of over 30% in size)
Outline: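 Read-out: CellTiter-Glo luminescence, 30 min RT. Cells: wild-type CHO-K1, 1000/well, 10% FBS, plated overnight at 37C. Treatment: 15 concentrations, 3 hr, 37C, 0.76% DMSO.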

[14] = qHTS assay to identify small molecule antagonists of the estrogen related receptor (ERR) signaling pathway from Tox21 library (AID 1224848); also: nearly all actives have a fitted effect of over 50% in size; also: potency is read from the fitted curve at half-maximal effect
Outline: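 Compounds dissolved in DMSO are pin-transferred onto ERR reporter cells (2,000 per well) that have settled for 6 h at 37 C. Plates then incubate 18 h at 37 C before ONE-Glo luciferase reagent and a luminescence read 30 min later.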

[15] = qHTS assay to identify small molecule agonists of the estrogen related receptor (ERR) signaling pathway from Tox21 library (AID 1224849; calls by dose curve; also: nearly all actives have a fitted effect of over 15% in size); conditions: ERR reporter cell line, ONE-Glo luciferase, 18 h; at 92.4 µM (top of the series) unless noted
Outline: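 Quantitative HTS in agonist format: NTP ERR cell line, compounds transferred in DMSO after 6 h plating, 18 h incubation at 37 C, ONE-Glo luminescence endpoint.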

[16] = qHTS RealTime-Glo MT Cell Viability Assay in HepG2 cells - 24 hour (AID 1224867); also: nearly all actives have a fitted effect of over 50% in size
Outline: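 HepG2 cells (600/well) were dispensed with RealTime-Glo reagents, incubated 5 h at 37 °C, then treated with compounds in DMSO for up to 40 h. Nonlytic NanoLuc luminescence reflecting viable cells was read at each stated time point.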

[17] = qHTS RealTime-Glo MT Cell Viability Assay in HEK293 cells - 32 hour (AID 1224868); also: nearly all actives have a fitted effect of over 50% in size; also: potency is read from the fitted curve at half-maximal effect
Outline: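 HEK293 cells seeded with NanoLuc/prosubstrate reagent, rested 5 h at 37 C, then dosed and kept at 37 C up to 40 h. Nonlytic real-time luminescence from viable cells read at 0, 8, 16, 24, 32 and 40 h.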

[18] = A CellTox Green Cytotoxicity Assay to monitor cytotoxicity in HEK293 cells - 0 hour (AID 1224869); also: nearly all actives have a fitted effect of over 50% in size
Outline: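 Dead-cell fluorescence measured kinetically: asymmetric cyanine dye, HEK293, 600 cells/well, 5 h settle, 23 nL cpd/DMSO, 37 C, reads 0–40 h every 8 h.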

[19] = target: Thyrotropin receptor (Homo sapiens) (UniProt P16473); test: qHTS assay to identify small molecule agonists of the thyroid stimulating hormone receptor (TSHR) signaling pathway (AID 1224843; calls by dose curve; also: nearly all actives have a fitted effect of over 45% in size)
Outline: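 HEK293/TSHR, 800 cells/well; cpd 30 min RT; add cAMP-d2 + anti-cAMP-cryptate, 1 h RT; fluorescence read on plate reader. 15-pt titration, n=3.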

[20] = qHTS assay to identify small molecule agonists of the estrogen related receptor signaling pathway with the pleiotropic PPARgamma coactivator (PGC) (AID 1224823)
Outline: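 Luminescence readout (One-Glo, 30 min RT) from PGC/ERR cell line treated 18 h at 37 C with pin-tool-delivered DMSO compound solutions; cells plated 6 h before dosing. Quantitative HTS format.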

Chain of Thyrotropin receptor (Homo sapiens) (P16473 whole entry, looked up): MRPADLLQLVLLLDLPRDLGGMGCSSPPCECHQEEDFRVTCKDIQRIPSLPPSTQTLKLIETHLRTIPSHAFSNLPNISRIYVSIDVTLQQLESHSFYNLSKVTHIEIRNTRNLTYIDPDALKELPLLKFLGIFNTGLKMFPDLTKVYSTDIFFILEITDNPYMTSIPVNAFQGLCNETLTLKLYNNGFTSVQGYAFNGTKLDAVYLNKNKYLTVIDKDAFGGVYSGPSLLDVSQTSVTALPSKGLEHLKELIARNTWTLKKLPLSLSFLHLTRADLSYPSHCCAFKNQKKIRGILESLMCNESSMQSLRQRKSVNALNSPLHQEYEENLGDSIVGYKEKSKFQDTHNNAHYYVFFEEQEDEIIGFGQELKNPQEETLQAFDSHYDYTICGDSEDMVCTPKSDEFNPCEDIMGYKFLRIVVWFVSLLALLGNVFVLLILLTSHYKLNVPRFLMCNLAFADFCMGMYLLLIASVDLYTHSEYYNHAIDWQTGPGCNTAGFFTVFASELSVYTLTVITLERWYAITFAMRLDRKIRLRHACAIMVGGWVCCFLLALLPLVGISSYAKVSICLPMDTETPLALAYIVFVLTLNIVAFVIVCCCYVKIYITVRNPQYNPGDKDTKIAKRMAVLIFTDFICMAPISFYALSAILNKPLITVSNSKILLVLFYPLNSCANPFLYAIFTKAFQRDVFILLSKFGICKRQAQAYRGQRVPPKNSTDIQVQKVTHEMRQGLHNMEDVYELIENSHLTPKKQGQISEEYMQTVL
Chain of Nuclear receptor subfamily 1 group I member 3 (Homo sapiens) (Q14994 whole entry, looked up): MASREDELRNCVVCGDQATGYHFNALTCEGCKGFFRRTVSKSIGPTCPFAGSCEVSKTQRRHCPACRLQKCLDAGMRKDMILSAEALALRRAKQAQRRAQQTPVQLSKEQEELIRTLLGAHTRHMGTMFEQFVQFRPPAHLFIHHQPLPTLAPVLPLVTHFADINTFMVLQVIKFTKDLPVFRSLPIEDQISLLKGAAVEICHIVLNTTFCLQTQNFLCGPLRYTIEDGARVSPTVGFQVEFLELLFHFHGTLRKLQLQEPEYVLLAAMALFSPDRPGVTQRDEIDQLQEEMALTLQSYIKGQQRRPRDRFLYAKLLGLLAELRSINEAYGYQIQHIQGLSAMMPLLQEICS
Chain of Luciferin 4-monooxygenase (Photinus pyralis) (P08659 whole entry, looked up): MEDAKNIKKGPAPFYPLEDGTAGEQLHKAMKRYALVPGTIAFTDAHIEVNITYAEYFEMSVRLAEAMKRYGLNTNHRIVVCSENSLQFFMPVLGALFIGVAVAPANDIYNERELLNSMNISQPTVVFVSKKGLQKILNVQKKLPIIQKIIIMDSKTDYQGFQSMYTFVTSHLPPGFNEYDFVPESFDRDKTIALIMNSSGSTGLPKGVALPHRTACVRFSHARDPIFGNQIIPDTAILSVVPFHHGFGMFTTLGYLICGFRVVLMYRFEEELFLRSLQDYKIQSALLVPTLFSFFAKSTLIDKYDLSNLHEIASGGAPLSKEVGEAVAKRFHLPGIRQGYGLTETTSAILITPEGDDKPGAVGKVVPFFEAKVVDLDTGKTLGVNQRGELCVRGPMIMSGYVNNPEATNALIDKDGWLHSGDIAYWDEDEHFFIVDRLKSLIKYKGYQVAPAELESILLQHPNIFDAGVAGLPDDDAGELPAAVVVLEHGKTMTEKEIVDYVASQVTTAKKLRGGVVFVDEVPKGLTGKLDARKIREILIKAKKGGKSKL

SMILES	Potency [1]	Potency [2]	outcome [3]	outcome [4]	Potency [5]	Potency [6]	outcome [7]	Potency [8]	Potency [9]	Potency [10]	outcome [11]	outcome [12]	Potency [13]	Potency [14]	activity change, positive = activation [15]	outcome [16]	Potency [17]	Potency [18]	outcome [19]	outcome [20]
CCCCCCOC(=O)c1ccccc1O	inactive	17.8 µM (active)	inactive	inactive	inactive	inactive	inactive	inactive	inactive	inactive	inactive	inactive	inactive	inactive	8.56%	inactive	inactive	inactive	–	–
COc1cc(CCC(C)=O)ccc1O	inactive	inactive	inactive	inactive	inactive	inactive	inactive	inactive	inactive	inactive	inactive	inactive	inactive	inactive	3.47%	inactive	–	inactive	inactive	–
Cc1nc(-c2ccc(OCC(C)C)c(C#N)c2)sc1C(=O)O	inactive	0.309 µM (active)	inactive	inactive	inactive	0.075 µM (active)	inactive	inactive	0.668 µM (active)	inactive	inactive	inactive	–	inactive	18.5% [at 42.5 µM] (active)	inactive	inactive	inactive	inactive	–
C=C(C)C(=O)OCCC(C)OC(=O)C(=C)C (stereo not drawn)	inactive	inactive	inactive	inactive	inactive	inactive	inactive	inactive	inactive	inactive	inactive	inactive	–	inactive	3.72%	inactive	inactive	inactive	inactive	–
CN(C)C(=O)C(CCN1CCC(O)(c2ccc(Cl)cc2)CC1)(c1ccccc1)c1ccccc1	26.6 µM (active)	inactive	–	–	–	–	–	inactive	inactive	–	inactive	–	inactive	21.1 µM (active)	-39.4% [at 42.5 µM]	–	10.7 µM (active)	inactive	–	inactive
CC(C)CCCC(C)CCCC(C)CCCCC(C)CCCC(C)CCCC(C)C (stereo not drawn)	inactive	inactive	inactive	inactive	inactive	inactive	inactive	–	–	inactive	inactive	inactive	inactive	–	–	inactive	inactive	inactive	inactive	–
N#CCc1ccccc1[N+](=O)[O-]	inactive	inactive	inactive	inactive	inactive	inactive	inactive	–	–	inactive	inactive	inactive	inactive	–	–	inactive	inactive	inactive	inactive	–
O=C1CC2(CCCC2)CC(=O)N1	inactive	inactive	inactive	inactive	inactive	inactive	inactive	–	–	inactive	inactive	inactive	inactive	–	–	inactive	inactive	inactive	inactive	–
